# Only a selection was taken, and the strongest signals are over-represented in it overall.
# B1: PpFlo3 (Pichia pastoris) (protein)
# chain: MGSSHHHHHHSSGLVPRGSHMQESGNGTTSDTAYACDIGATPFDGFNATIYQYQASDDNSIQDPVFMSTGYLQRNQLHSTTGVTNPGFNIFTAGVATTTLYGIPNVNYQNMLLELKGYFRADASGNYGLSLRNIDDSAILFFGRETAFECCNENLIPLDEAPTDYSLFTIKEGEASTNPDSYTYTQYLEAGRYYPVRTFFANIRTRAVFNFTMTLPDGSELTDFQNYIFQFGALNQ
# How the values were obtained:
# Assay in all cases: glycan array binding signal (z-score within array); higher = stronger binding
# Conditions in all cases: glycan notation: IUPAC condensed, linker removed
# [1] = biological target: Fuc(a1-2)Gal(b1-3)GalNAc
# In short: (§1)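 From the Consortium for Functional Glycomics database, 3228 arrays were curated, keeping only those whose protein sequence was available. Binding is given as a within-array Z-score averaged across arrays sharing a protein sequence and across linkers. Negative Z-scores can be read as non-binding.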
# [2] = biological target: Fuc(a1-2)Gal(b1-3)GalNAc(a1-3)[Fuc(a1-2)]Gal(b1-4)GlcNAc
# In short: as §1
# [3] = biological target: Fuc(a1-2)Gal(b1-4)GlcNAc
# In short: as §1
# [4] = biological target: Fuc(a1-2)Gal(b1-4)GlcNAc(b1-2)Man(a1-3)[Fuc(a1-2)Gal(b1-4)GlcNAc(b1-2)Man(a1-6)]Man(b1-4)GlcNAc(b1-4)[Fuc(a1-6)]GlcNAc
# In short: as §1
# [5] = biological target: Fuc(a1-2)Gal(b1-4)[Fuc(a1-3)]GlcNAc
# In short: as §1
# [6] = biological target: Fuc(a1-2)Gal(b1-4)[Fuc(a1-3)]GlcNAc(b1-3)Gal(b1-4)[Fuc(a1-3)]GlcNAc(b1-3)Gal(b1-4)[Fuc(a1-3)]GlcNAc
# In short: as §1
# [7] = biological target: Fuc(a1-2)Gal6S(b1-4)Glc
# In short: as §1
# [8] = biological target: Fuc(a1-2)[Gal(a1-3)]Gal(b1-3)GlcNAc(b1-2)Man(a1-3)[Fuc(a1-2)[Gal(a1-3)]Gal(b1-3)GlcNAc(b1-2)Man(a1-6)]Man(b1-4)GlcNAc(b1-4)GlcNAc
# In short: as §1
# [9] = biological target: Fuc(a1-2)[GalNAc(a1-3)]Gal
# In short: as §1
# [10] = biological target: Fuc(a1-2)[GalNAc(a1-3)]Gal(b1-3)GlcNAc(b1-3)GalNAc
# In short: as §1
# [11] = biological target: Fuc(a1-2)[GalNAc(a1-3)]Gal(b1-4)GlcNAc(b1-3)Gal(b1-4)GlcNAc(b1-3)Gal(b1-4)GlcNAc
# In short: as §1
# [12] = biological target: Fuc(a1-3)[Gal(b1-4)]GlcNAc(b1-4)Gal(b1-4)[Fuc(a1-3)]GlcNAc
# In short: as §1
# [13] = biological target: Fuc(a1-3)[Gal(b1-4)]GlcNAc(b1-6)GalNAc
# In short: as §1
# [14] = biological target: Gal(a1-4)Gal(b1-4)GlcNAc
# In short: as §1
# [15] = biological target: Gal(b1-3)GlcNAc
# In short: as §1
# [16] = biological target: Gal(b1-3)GlcNAc(b1-3)GalNAc
# In short: as §1
# [17] = biological target: Gal(b1-4)Glc6S
# In short: as §1
# [18] = biological target: Gal(b1-4)GlcNAc(b1-2)Man(a1-3)[Man(a1-6)]Man(b1-4)GlcNAc(b1-4)GlcNAc
# In short: as §1
# [19] = biological target: Gal(b1-6)Gal
# In short: as §1
# [20] = biological target: Gal3S(b1-3)[Fuc(a1-4)]GlcNAc
# In short: as §1
# [21] = biological target: Gal3S6S(b1-4)GlcNAc
# In short: as §1
# [22] = biological target: Gal3S6S(b1-4)GlcNAc6S
# In short: as §1
# [23] = biological target: GalNAc(b1-3)GalNAc
# In short: as §1
# [24] = biological target: Glc(a1-4)Glc(a1-4)Glc(a1-4)Glc
# In short: as §1
# [25] = biological target: Glc(b1-4)Glc
# In short: as §1
# [26] = biological target: GlcNAc(b1-2)[GlcNAc(b1-4)]Man(a1-3)[GlcNAc(b1-2)Man(a1-6)]Man(b1-4)GlcNAc(b1-4)GlcNAc
# In short: as §1
# [27] = biological target: GlcNAc(b1-3)Gal(b1-4)Glc
# In short: as §1
# [28] = biological target: GlcNAc(b1-3)GalNAc
# In short: as §1
# [29] = biological target: GlcNAc(b1-3)Man
# In short: as §1
# [30] = biological target: GlcNAc(b1-3)[GlcNAc(b1-6)]GalNAc
# In short: as §1
# [31] = biological target: Man(a1-2)Man(a1-6)[Man(a1-3)]Man(a1-6)[Man(a1-2)Man(a1-2)Man(a1-3)]Man(b1-4)GlcNAc(b1-4)GlcNAc
# In short: as §1
# [32] = biological target: Neu5Ac(a2-3)Gal
# In short: as §1
# [33] = biological target: Neu5Ac(a2-3)Gal(b1-4)[Fuc(a1-3)]GlcNAc(b1-3)Gal(b1-4)[Fuc(a1-3)]GlcNAc(b1-3)Gal(b1-4)[Fuc(a1-3)]GlcNAc
# In short: as §1
# [34] = biological target: Neu5Ac(a2-3)[GalNAc(b1-4)]Gal(b1-4)GlcNAc
# In short: as §1
# [35] = biological target: Neu5Ac(a2-6)Gal(b1-4)GlcNAc
# In short: as §1
# [36] = biological target: Neu5Ac(a2-6)Gal(b1-4)GlcNAc(b1-2)Man(a1-3)[Man(a1-6)]Man(b1-4)GlcNAc(b1-4)GlcNAc
# In short: as §1
# [37] = biological target: Neu5Ac(a2-6)Gal(b1-4)GlcNAc(b1-2)Man(a1-6)[GlcNAc(b1-2)Man(a1-3)]Man(b1-4)GlcNAc(b1-4)GlcNAc
# In short: as §1
# [38] = biological target: Neu5Ac(a2-8)Neu5Ac(a2-3)Gal(b1-3)GalNAc(b1-4)[Neu5Ac(a2-8)Neu5Ac(a2-3)]Gal(b1-4)Glc
# In short: as §1
# [39] = biological target: Neu5Ac9Ac(a2-3)Gal(b1-3)GlcNAc
# In short: as §1
# [40] = biological target: Neu5Gc(a2-3)Gal(b1-4)Glc
# In short: as §1
binder,measurement,setting,value
B1,glycan array binding signal (z-score),[1],-0.256
same,glycan array binding signal (z-score),[2],-0.217
same,glycan array binding signal (z-score),[3],-0.242
same,glycan array binding signal (z-score),[4],-0.263
same,glycan array binding signal (z-score),[5],4.84
same,glycan array binding signal (z-score),[6],4.32
same,glycan array binding signal (z-score),[7],-0.279
same,glycan array binding signal (z-score),[8],-0.259
same,glycan array binding signal (z-score),[9],-0.298
same,glycan array binding signal (z-score),[10],-0.014
same,glycan array binding signal (z-score),[11],-0.303
same,glycan array binding signal (z-score),[12],2.75
same,glycan array binding signal (z-score),[13],-0.238
same,glycan array binding signal (z-score),[14],-0.139
same,glycan array binding signal (z-score),[15],-0.201
same,glycan array binding signal (z-score),[16],-0.296
same,glycan array binding signal (z-score),[17],4.38
same,glycan array binding signal (z-score),[18],-0.233
same,glycan array binding signal (z-score),[19],-0.281
same,glycan array binding signal (z-score),[20],5.08
same,glycan array binding signal (z-score),[21],-0.27
same,glycan array binding signal (z-score),[22],-0.269
same,glycan array binding signal (z-score),[23],5.1
same,glycan array binding signal (z-score),[24],-0.242
same,glycan array binding signal (z-score),[25],-0.246
same,glycan array binding signal (z-score),[26],4.67
same,glycan array binding signal (z-score),[27],-0.291
same,glycan array binding signal (z-score),[28],-0.266
same,glycan array binding signal (z-score),[29],6.76
same,glycan array binding signal (z-score),[30],1.75
same,glycan array binding signal (z-score),[31],-0.271
same,glycan array binding signal (z-score),[32],-0.283
same,glycan array binding signal (z-score),[33],-0.266
same,glycan array binding signal (z-score),[34],-0.272
same,glycan array binding signal (z-score),[35],-0.282
same,glycan array binding signal (z-score),[36],-0.281
same,glycan array binding signal (z-score),[37],4.82
same,glycan array binding signal (z-score),[38],-0.017
same,glycan array binding signal (z-score),[39],-0.267
same,glycan array binding signal (z-score),[40],-0.276

# — the supplement of paper PMC8728848
